# FGF22 binding: shifts melting point of recombinant human FGF22; Q9HCT0; recombinant FGF22 thermal shift, SYPRO orange fluorescence; percent of sucrose octasulfate shift, DMSO zero; activity (Tm shift, normalised), % at 9.99 µM; actives 1.5% (n = 340,000); AID 651658;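 active = mean Tm shift, scaled 0 neutral to 100 positive control, at about 1.3% or above, every replicate too, limit read from the data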
# Target sequence (Q9HCT0 whole entry, looked up): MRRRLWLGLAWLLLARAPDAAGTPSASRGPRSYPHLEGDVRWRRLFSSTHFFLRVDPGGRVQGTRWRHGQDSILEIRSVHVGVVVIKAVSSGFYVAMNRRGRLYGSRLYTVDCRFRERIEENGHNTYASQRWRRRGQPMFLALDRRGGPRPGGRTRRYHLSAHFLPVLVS
# ERAP1 HTS inh: inhibitors of human ERAP1 aminopeptidase; recombinant ERAP1, Leu-AMC fluorescence, 60 min; inhibition, % at 10.7 µM; AID 652197; actives 0.15% (n = 340,000); Q9NZ08;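 active = mean replicate inhibition of at least 30%, or all replicates individually reaching that 30% level; inactive = mean below 30% and not every replicate reaching it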;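 note: 0% = neutral control wells and 100% = L-leucinethiol positive control wells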
# Casp6 inh: blocks human caspase-6 cleavage activity; P55212; purified caspase-6, Z-VEID-R110 cleavage fluorescence; inhibition, % at 12.5 µM; actives 0.53% (n = 350,000); AID 686996;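 active = mean inhibition across replicates at least about 35%, with every replicate also reaching that limit, limit read from the data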;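 note: 0% = median of neutral control wells and 100% = no fluorescence left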
# Target sequence (P55212 24-179 limits assumed): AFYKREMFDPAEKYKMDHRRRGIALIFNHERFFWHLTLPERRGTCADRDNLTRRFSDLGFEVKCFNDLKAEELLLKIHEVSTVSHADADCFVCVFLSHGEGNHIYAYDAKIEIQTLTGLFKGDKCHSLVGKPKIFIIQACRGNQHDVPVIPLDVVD
# Target sequence (P55212 194-293 limits assumed): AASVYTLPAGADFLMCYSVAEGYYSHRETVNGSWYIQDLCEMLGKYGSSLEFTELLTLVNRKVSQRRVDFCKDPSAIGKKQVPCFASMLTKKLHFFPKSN
# SIRT5 inh: sirtuin-5 (human) deacylase inhibition. Q9NXA8. Purified SirT5, succinyl-peptide AMC, trypsin-coupled fluorescence. inhibition, % at 15 µM. actives 1.1% (n = 330,000). AID 652115; in the data active = inhibition above about 15%
# * marks the source's active call; other numbers are inactive results; x = not tested or not shown. Hits are enriched below; roughly 3.1% of the tested compounds scored in any of these assays.
SMILES,FGF22 binding,ERAP1 HTS inh,Casp6 inh,SIRT5 inh
O=C(Nc1ccc(S(=O)(=O)Nc2nccs2)cc1)c1cccc(F)c1,0,-4,1,32*
O=C(NCC[C@H]1CC[C@@H](NC(=O)C2CCC2)[C@@H](CO)O1)c1cnccn1,-1,-3,-4,2
O=C(C[C@@H]1C=C[C@H](NC(=O)Nc2ccc3c(c2)OCO3)[C@@H](CO)O1)NCc1ccc(Cl)cc1,0,7,0,1
Cc1ccccc1OCCSc1nc2ccccc2n1CCC(=O)O,0,-2,10,0
O=C(NN=C1CCCCCC1)c1ccc2c(c1)OCO2,43*,-6,2,-3
Cc1cc(N)n(-c2ccc(C(=O)O)cc2)n1,43*,1,-2,2
Cc1ccc2nc(N3C(=O)C(O)=C(C(=O)c4ccc(C)o4)C3c3ccco3)sc2c1 (stereo not given),0,2,48*,-10
CCNC(=O)C[C@@H]1C=C[C@@H](NC(=O)C2CC2)[C@H](CO)O1,0,4,-2,1
CCN(CC)C(=O)CN1C(=O)c2cccc3cccc(c23)C1=O,43*,4,0,-10
CCc1ccccc1NC(=O)CSc1n[nH]c(-c2cccnc2)n1,0,-4,1,-3
C[C@H](CO)N1C[C@H](C)[C@@H](CN(C)S(=O)(=O)c2cccs2)OCCCC[C@H](C)Oc2ccc(NS(=O)(=O)c3ccc(F)cc3)cc2C1=O,0,-2,-1,6
CCNC(=O)[C@@H]1[C@@H](CO)[C@@H]2Cn3c(ccc(C4=CCCCC4)c3=O)[C@H]1N2Cc1cocn1,0,-2,-4,-31
COc1cc(NC(=O)c2cccc([N+](=O)[O-])c2)ccc1NC(=O)c1ccco1,44*,0,-2,1
COc1ccc(-c2nn(-c3ccccc3)cc2C(=O)Nc2cccc(C(=O)O)c2)cc1[N+](=O)[O-],x,-18,67*,-1
COc1ccc(C2Nc3ccccc3C(=O)N2NS(C)(=O)=O)c(OC)c1 (stereo not given),0,-8,-2,15*
Cc1cccc(S(=O)(=O)N2C[C@@H](O)COC[C@@H]3O[C@@H](CC(=O)NCCCN4CCOCC4)CC[C@H]32)c1,0,0,-3,1
CC12C=CC3(O1)C(C(=O)N1CCCOC13)C2C(=O)O (stereo not given),43*,1,0,1
O=C(COC(=O)COc1cccc2ccccc12)NCC(F)(F)F,43*,5,1,-4
CC(=O)N1CC(=O)N2[C@H](CO)[C@H](c3ccc(C#Cc4cccnc4)cc3)[C@@H]2C1,x,-1,-1,2
CN(Cc1cc(=O)n2ccsc2n1)c1ccccc1,44*,0,-5,0
Cc1[nH][nH]c(=O)c1C(c1ccc(-c2cccc(C(=O)O)c2)o1)c1c(C)[nH][nH]c1=O,-1,2,42*,7
O=C(C1CCCC1)N1CC2(C1)[C@H](c1ccccc1)[C@@H](CO)N2CC1CCCC1,x,-1,1,-3
Cc1cc(C)c(C)c(S(=O)(=O)NC(C(=O)O)C(C)C)c1C (stereo not given),43*,8,4,2
COc1cc(/C=C/C(=O)Nc2ccc(OC)c(S(=O)(=O)N3CCOCC3)c2)ccc1OC(F)F,1.6*,-1,2,-5
CN1CCN(C(=O)[C@@H]2[C@@H](CO)[C@@H]3Cn4c(cccc4=O)[C@H]2N3S(=O)(=O)c2ccccc2F)CC1,0,1,-1,6
SMILES,FGF22 binding,ERAP1 HTS inh,Casp6 inh,SIRT5 inh
C[C@H]1CN([C@@H](C)CO)C(=O)c2cc(NC(=O)C3CCCCC3)ccc2O[C@@H]1CN(C)S(=O)(=O)c1cn(C)cn1,0,-1,-2,0
C/C(=N/NC(=O)CNC(=O)c1cccnc1)c1ccc(Cl)cc1,0,1,3,2
Cc1ccc(SCC(=O)c2ccc(CC(=O)O)s2)cc1,0,1,65*,12
COc1ccc(/C=C/c2nc3ccccc3c(=O)n2-c2cccc(C(=O)O)c2)cc1,0,-5,1,18*
O=C(NNC(=S)NC(=O)c1ccco1)c1ccc(F)cc1,6.2*,-2,-6,3
CCc1ccc(Nc2cnn(C34CC5CC(CC(CC(=O)O)(C5)C3)C4)c(=O)c2Cl)cc1,0,-5,1,4
COc1cccc(C(=O)Nc2ccc3c(c2)C(=O)N(C)C[C@H](OC)[C@H](C)CN(CCc2ccccc2)[C@H](C)CO3)c1,0,x,x,11
CC(=O)c1cccc(NC(=S)NCCc2ccc(F)cc2)c1,44*,0,-1,-6
COCC#Cc1ccc2c(c1)O[C@@H](CN(C)C(=O)c1ccccc1)[C@H](C)CN([C@H](C)CO)S2(=O)=O,-1,1,0,-1
Cc1ccc(S(=O)(=O)Nc2ccc3c(c2)C(=O)N([C@@H](C)CO)C[C@@H](C)[C@@H](CN(C)Cc2ccc(Cl)c(Cl)c2)OCCCC[C@@H](C)O3)cc1,x,-3,1,17*
CS(=O)(=O)N(CC(=O)N1CCOCC1)c1ccc(Cl)cc1,0,-4,-3,-5
COc1ccc(S(=O)(=O)N(C)C[C@H]2OCCCC[C@@H](C)Oc3ccc(NS(=O)(=O)c4ccc(F)cc4)cc3C(=O)N([C@@H](C)CO)C[C@@H]2C)cc1,0,0,2,23*
CN1C(=O)c2cc(NC(=O)c3ccc(C#N)cc3)ccc2OC[C@H]2O[C@@H](CC(=O)NC3Cc4ccccc4C3)CC[C@@H]21,0,-1,0,5
Fc1ccc(F)c(C2=NNC(=NCC3CCCO3)SC2)c1 (stereo not given),43*,3,1,1
COCC(=O)N1[C@H](CO)[C@@H]2c3ccccc3N(C(=O)NC(C)C)C[C@@H]21,x,2,2,-1
O=C(CCN1CCCCC1)NCC[C@@H]1CC[C@H](NC(=O)C2CCOCC2)[C@H](CO)O1,0,3,-1,1
Cc1ccc(/C=C/S(=O)(=O)NCC(=O)O)cc1,43*,1,6,0
COc1ccccc1-c1ccc2c(c1)O[C@H](CN(C)S(=O)(=O)c1ccc(C)cc1)[C@H](C)CN([C@H](C)CO)S2(=O)=O,0,-8,2,4
CCSC1=NCCN1S(=O)(=O)c1ccc2ccccc2c1,44*,-1,-1,-4
CCN(CC)CCOCCn1c(C)ccc1C,43*,0,-93,x
COc1ccc(S(=O)(=O)Nc2ccc3c(c2)C(=O)N([C@@H](C)CO)C[C@@H](C)[C@H](CN(C)C(=O)NC2CCCCC2)OCCCC[C@H](C)O3)cc1,0,1,2,-1
CC(C)NC(=O)Nc1ccc2c(c1)C(=O)N([C@H](C)CO)C[C@@H](C)[C@@H](CN(C)Cc1ccc(-c3ccccc3)cc1)O2,0,-3,1,16*
CCC(=O)Nc1ccc2c(c1)OC[C@H](C)N(Cc1ccccc1OC)C[C@H](C)[C@@H](OC)CN(C)C2=O,0,2,-1,3
C[C@@H]1CN([C@H](C)CO)S(=O)(=O)c2ccc(/C=C/c3ccccc3)cc2O[C@H]1CN(C)Cc1ccccc1,0,0,0,23*
O=C(OCc1nc2ccccc2s1)c1ccccc1O,0,-3,-1,-3
CS(=O)(=O)N(C(=O)NC(=O)NC12CC3CC(CC(C3)C1)C2)C1CCCCC1,44*,-2,-1,-6
COCCn1c(N)c(N(Cc2ccccc2)C(=O)c2ccc3ccccc3c2)c(=O)[nH]c1=O,0,11,1,14
COc1ccc(/C=C(\NC(=O)c2ccccc2)C(=O)OC[C@@H]2CCC[N+]3(C)CCCCC23)cc1OC (stereo not given in full),0,39*,1,2
C[C@H](CO)N1C[C@H](C)[C@H](CN(C)C(=O)Nc2cccc3ccccc23)Oc2ccc(NC(=O)Cc3ccccc3)cc2CC1=O,-1,4,3,8
